Source: publication PMC6212833
Whole data set: some 2,000 compounds, median “B-score” near -0.0024, cut for the highest 2% near 4. The sample holds the highest values, similar compounds and a random draw of the others, so the mix is not that of the screen.

These compounds were tested on Balamuthia mandrillaris (ATCC PRA-291) trophozoites, axenic culture (assay: primary screen, b score). Conditions: 20 µM.
In short: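 Trophozoites (3,000/well) in axenic medium exposed to library drugs at 20 µM in 0.2% DMSO for 72 h; viability by CellTiter Glo luminescence at 2, 4 and 8 h. Controls: vehicle and freeze-thaw amoeba lysate; B-score corrects row, column and edge effects.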
Work on Cc1scc2c1N(C(=O)CN1CCN(C)CC1)c1ccccc1NC2=O yielded a B-score of -4.76.
With N#Cc1nn(-c2c(Cl)cc(C(F)(F)F)cc2Cl)c(N)c1S(=O)C(F)(F)F (stereo not drawn) the B-score was 0.119.
OC[C@@H]1CC[C@H](n2cnc3c(O)ncnc32)O1 was tested, and the B-score was 0.384.
C#C[C@]1(O)CCC2C3CCC4=CC(=O)CC[C@@H]4C3CCC21CC (stereo partly drawn) was tested, and the B-score was -1.87.
C#C[C@]1(O)CCC2C3CCC4=CC(=O)CC[C@@H]4C3CC[C@@]21C (stereo partly drawn) gave a B-score of 0.0185.
C#C[C@]1(O)CC[C@H]2[C@@H]3CCC4=CC(=O)CC[C@@H]4[C@H]3CC[C@@]21C gave a B-score of 5.5.
Compound CO/N=C(\C(=O)N[C@@H]1C(=O)N2C(C(=O)O)=C(CSc3nc(=O)c(=O)[nH]n3C)CS[C@H]12)c1csc(N)n1 has a B-score of -0.496.
Compound CC(C[N+](C)(C)C)OC(N)=O (stereo not drawn) has a B-score of 1.72.
CC(=O)[C@H]1CCC2C3CC=C4C[C@@H](O)CC[C@]4(C)C3CC[C@@]21C (stereo partly drawn) showed a B-score of -1.35.
N=C(N)c1ccc(N=NNc2ccc(C(=N)N)cc2)cc1 was tested, and the B-score was 9.37.
Compound Nc1c2ccccc2nc2ccccc12 has a B-score of -0.407.
CC(=O)c1ccc2c(c1)N(CCCN(C)C)c1ccccc1S2 gave a B-score of 0.888.
COc1cc(C(=O)NCCCCCC(=O)O)cc(OC)c1OC was tested, and the B-score was -2.61.
CC1=C(/C=C/C(C)=C/C=C/C(C)=C\C(=O)O)C(C)(C)CCC1 was tested, and the B-score was 1.46.
In the case of NC(=O)c1cc[n+](CC2=C(C(=O)O)N3C(=O)[C@@H](NC(=O)Cc4cccs4)[C@H]3SC2)cc1, the B-score is reported as 0.071.
CC(C)N1CCN(c2ccc(OC[C@H]3CO[C@](Cn4cncn4)(c4ccc(Cl)cc4Cl)O3)cc2)CC1 was tested, and the B-score was 2.03.
For CCC(C)n1ncn(-c2ccc(N3CCN(c4ccc(OC[C@H]5CO[C@](Cn6cncn6)(c6ccc(Cl)cc6Cl)O5)cc4)CC3)cc2)c1=O (stereo partly drawn), the B-score was 5.45.
With CCC(C)n1ncn(-c2ccc(N3CCN(c4ccc(OCC5COC(Cn6cncn6)(c6ccc(Cl)cc6Cl)O5)cc4)CC3)cc2)c1=O (stereo not drawn) the B-score was -1.07.
O=c1[nH]c(=O)c2ccccc2o1 showed a B-score of 1.88.
In the case of C(=C\c1ccccc1)/CN1CCN(C(c2ccccc2)c2ccccc2)CC1 [255681-L2], the B-score is reported as 0.414.
Cc1cn[nH]c1 [285621-L4] gave a B-score of 2.94.
Cc1cc(-c2ccc(/N=N/c3ccc4c(S(=O)(=O)O)cc(S(=O)(=O)O)c(N)c4c3O)c(C)c2)ccc1/N=N/c1ccc2c(S(=O)(=O)O)cc(S(=O)(=O)O)c(N)c2c1O was tested, and the B-score was 11.
CN(C)CC(c1ccc(O)cc1)C1(O)CCCCC1 (stereo not drawn) gave a B-score of -2.24.
Work on Nc1nc(O)c2nc(CNc3ccc(C(=O)N[C@@H](CCC(=O)O)C(=O)O)cc3)cnc2n1 [131189-L3] yielded a B-score of -0.599.
C[N+](C)(C)CCOP(=O)([O-])OP(=O)(O)OC[C@H]1O[C@@H](n2ccc(N)nc2=O)[C@H](O)[C@@H]1O gave a B-score of -1.73.
CN(C)c1ccc(C(=C2C=CC(=[N+](C)C)C=C2)c2ccc(N(C)C)cc2)cc1 gave a B-score of 9.22.
O=C(OOC(=O)c1ccccc1)c1ccccc1 gave a B-score of -0.0136.
CC(C)(C)CC(C)(C)c1cc(Cc2cc(C(C)(C)CC(C)(C)C)cc(-n3nc4ccccc4n3)c2O)c(O)c(-n2nc3ccccc3n2)c1 gave a B-score of -1.88.
Cc1ccc(-c2ncc(Cl)cc2-c2ccc(S(C)(=O)=O)cc2)cn1 gave a B-score of 2.78.
With Cc1nc2n(c(=O)c1CCN1CCC(c3noc4cc(F)ccc34)CC1)CCC[C@H]2O the B-score was 0.893.
For OCC(S)CS (stereo not drawn), the B-score was 8.18.
With CC(O)Cn1cnc2c1c(=O)n(C)c(=O)n2C (stereo not drawn) the B-score was -3.33.
For NS(=O)(=O)c1cc(C2(O)NC(=O)c3ccccc32)ccc1Cl (stereo not drawn), the B-score was 0.358.
For O[C@H]1[C@H](O)[C@@H](O)[C@H](O)[C@@H](O)[C@H]1O, the B-score was -1.95.
With N=C(NCCCCCCNC(=N)NC(=N)Nc1ccc(Cl)cc1)NC(=N)Nc1ccc(Cl)cc1 the B-score was 20.8.
Compound CC(C)/N=C(N)/N=C(\N)Nc1ccc(Cl)cc1 [131550-L3] has a B-score of -1.38.
CC(C)/N=C(N)/N=C(\N)Nc1ccc(Cl)cc1 [131550-L2] gave a B-score of 0.326.
Cc1cccc(C)c1NC(=O)C(C)N (stereo not drawn) gave a B-score of 0.0863.
In the case of CC[C@@H](CO)NC(=O)[C@@H]1C=C2c3cccc4c3c(cn4C)C[C@H]2N(C)C1 [756841-L1], the B-score is reported as 0.825.
In the case of CC(=O)Oc1cc2c(s1)CCN([C@H](C(=O)C1CC1)c1ccccc1F)C2, the B-score is reported as 0.0184.
Compound CN[C@@H]1[C@@H](O[C@H]2O[C@H](CO)[C@@H](N)[C@H](O)[C@H]2O)O[C@H]2C[C@@H](N)[C@H](O[C@H]3[C@H](O)[C@@H](O)[C@H](N)C[C@@H]3N)O[C@@H]2[C@@H]1O has a B-score of -1.36.
O=C(O)c1ccccc1-c1c2cc(I)c(=O)c(I)c-2oc2c(I)c(O)c(I)cc12 showed a B-score of 14.8.
N[C@@H]1[C@H]2CN(c3nc4c(cc3F)c(=O)c(C(=O)O)cn4-c3ccc(F)cc3F)C[C@@H]12 gave a B-score of -1.05.
C#C[C@]1(O)CCC2C3CCc4cc(OC)ccc4C3CC[C@@]21C (stereo partly drawn) showed a B-score of -0.0352.
COc1cc2c(cc1OC)C(=O)C(CC1CCN(Cc3ccccc3)CC1)C2 (stereo not drawn) was tested, and the B-score was -0.41.
c1ccc2c(c1)Nc1ccccc1S2 gave a B-score of 0.971.
Compound CC(=O)N[C@@H]1[C@@H](C(O)[C@H](O)CO)O[C@](O)(C(=O)O)C[C@@H]1O (stereo partly drawn) has a B-score of -1.13.
Compound Cc1nc(Nc2ncc(C(=O)Nc3c(C)cccc3Cl)s2)cc(N2CCN(CCO)CC2)n1 [756746-L2] has a B-score of 1.19.
Compound Cc1nc(Nc2ncc(C(=O)Nc3c(C)cccc3Cl)s2)cc(N2CCN(CCO)CC2)n1 [756746-L1] has a B-score of 8.3.
In the case of C[C@H]1O[C@@H](O[C@H]2[C@@H](O)C[C@H](O[C@H]3[C@@H](O)C[C@H](O[C@H]4CC[C@@]5(C)[C@H](CC[C@@H]6[C@@H]5CC[C@]5(C)[C@@H](C7=CC(=O)OC7)CC[C@]65O)C4)O[C@@H]3C)O[C@@H]2C)C[C@H](O)[C@@H]1O, the B-score is reported as -0.38.
For CC(=O)Oc1ccccc1C(=O)Nc1ncc([N+](=O)[O-])s1, the B-score was -0.287.
With C=C1C[C@@H]2[C@H](CC[C@]3(C)C(=O)CC[C@@H]23)[C@@]2(C)C=CC(=O)C=C12 the B-score was 7.82.
C=C1CC2C(CC[C@]3(C)C(=O)CCC23)[C@@]2(C)C=CC(=O)C=C12 (stereo partly drawn) showed a B-score of -0.0158.
C[C@]12CC[C@H](O)CC1=CCC1C2CC[C@]2(C)C(=O)CC[C@@H]12 (stereo partly drawn) showed a B-score of 0.449.
CCN1CCN(c2cc3c(cc2F)c(=O)c(C(=O)O)cn3C2CC2)CC1 showed a B-score of -2.37.
With CO/N=C(\C(=O)N[C@@H]1C(=O)N2C(C(=O)O)=C(COC(C)=O)CS[C@H]12)c1csc(N)n1 the B-score was 2.94.
With N[C@@H](Cc1ccccc1)C(=O)O the B-score was -1.27.
With C#CC1(O)CCC2C3CCC4=C/C(=N/O)CCC4C3CCC21CC (stereo not drawn) the B-score was -0.44.
Compound CC(C)(O)c1ccccc1CC[C@@H](SCC1(CC(=O)O)CC1)c1cccc(/C=C/c2ccc3ccc(Cl)cc3n2)c1 has a B-score of -1.02.
Oc1c(Cl)cc(Cl)cc1Sc1cc(Cl)cc(Cl)c1O showed a B-score of -2.1.
CC(=O)OCC1=C(C(=O)O)N2C(=O)[C@@H](NC(=O)CC#N)[C@H]2SC1 showed a B-score of -1.27.
In the case of CC(=O)OCC1=C(C(=O)O)N2C(=O)[C@@H](NC(=O)CSc3ccncc3)[C@H]2SC1, the B-score is reported as -1.22.
CC(=O)OCC1=C(C(=O)O)N2C(=O)[C@@H](NC(=O)Cc3cccs3)[C@H]2SC1 showed a B-score of 4.7.
With Cc1cn([C@H]2C[C@H](N=[N+]=[N-])[C@@H](CO)O2)c(=O)[nH]c1=O [735592-L3] the B-score was -1.48.
CC(C)(C)NC(=O)[C@H]1C[C@@H]2CCCC[C@@H]2CN1C[C@@H](O)[C@H](Cc1ccccc1)NC(=O)[C@@H](CC(N)=O)NC(=O)c1ccc2ccccc2n1 gave a B-score of -1.24.
Work on NC[C@@H]1O[C@H](O[C@@H]2[C@@H](CO)OC(O[C@@H]3[C@@H](O)[C@H](N)C[C@H](N)[C@H]3OC3O[C@H](CN)[C@@H](O)[C@H](O)[C@H]3N)[C@@H]2O)[C@H](N)[C@@H](O)[C@@H]1O (stereo partly drawn) yielded a B-score of 0.82.
CC[C@H]1OC(=O)[C@H](C)[C@@H](O[C@H]2C[C@@](C)(OC)[C@@H](O)[C@H](C)O2)[C@H](C)[C@@H](O[C@@H]2O[C@H](C)C[C@H](N(C)C)[C@H]2O)[C@](C)(O)C[C@@H](C)/C(=N\OCOCCOC)[C@H](C)[C@@H](O)[C@]1(C)O showed a B-score of 0.27.
Compound CCC1=C(C)CN(C(=O)NCCc2ccc(S(=O)(=O)NC(=O)N[C@H]3CC[C@H](C)CC3)cc2)C1=O has a B-score of 1.92.
With O=C(O)C[C@H](O)C[C@H](O)/C=C/c1c(C2CC2)nc2ccccc2c1-c1ccc(F)cc1 the B-score was -0.609.
CC(C)c1nc(N(C)S(C)(=O)=O)nc(-c2ccc(F)cc2)c1/C=C/[C@@H](O)C[C@@H](O)CC(=O)O was tested, and the B-score was 3.13.
Compound COCc1c(C(C)C)nc(C(C)C)c(/C=C/[C@@H](O)C[C@@H](O)CC(=O)O)c1-c1ccc(F)cc1 has a B-score of 13.3.
CC[N+](CC)(CC)CCOc1cccc(OCC[N+](CC)(CC)CC)c1OCC[N+](CC)(CC)CC gave a B-score of 5.36.
Work on CC(C)NCC(O)COc1cccc2ccccc12 (stereo not drawn) yielded a B-score of 0.797.
Compound CC(C)NC[C@H](O)COc1cccc2ccccc12 has a B-score of -4.66.
Compound CC(Cc1ccccc1)(NC(=O)CN)c1ccccc1 (stereo not drawn) has a B-score of 1.27.
Compound CC[C@H]1CN2CCC1C[C@@H]2[C@@H](O)c1ccnc2ccc(OC)cc12 (stereo partly drawn) has a B-score of 0.0568.
Compound CCCCC1(COC(=O)CCC(=O)O)C(=O)N(c2ccccc2)N(c2ccccc2)C1=O has a B-score of -1.04.
O=C1CC[C@@H](N2C(=O)c3ccccc3C2=O)C(=O)N1 showed a B-score of -1.22.
